{
  "source": "PubChem BioAssay (Tox21)",
  "note": "Inconclusive results are not listed. Active and inactive are the calls of the source. The call rests on the fitted dose curve; in most records, active means well fitted cell-killing curve with a large enough effect in the repeat runs; inconclusive means weak or mixed curves, or effect the other way; inactive means no such curve, though single readings can be large or run the other way. Potency means the concentration at half of the fitted maximal effect.",
  "data": [
    {"assay": "Caspase-3/7 induction in CHO-K1 cells by small molecules, qHTS cell viability counter screen (AID 1346979); further: nearly all actives have a fitted effect of over 35% in size", "conditions": "CellTiter-Fluor fluorescence, 17 h; series mostly up to 92.4 µM", "summary_of_the_method": "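Wild-type CHO-K1 cells were seeded at 1,500 per well, rested 5hr at 37 C, then exposed to compounds in DMSO. After 16hr, CellTiter-Fluor reagent was added and fluorescence read 1hr later as the viability measure.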", "values": [
      {"smiles": "Brc1ccccc1-c1ccccc1", "Potency": "inactive"},
      {"smiles": "CC(=O)C=O", "Potency": "inactive"},
      {"smiles": "O=C1Nc2ccc(Cl)cc2[C@@](C#CC2CC2)(C(F)(F)F)O1", "Potency": "21.1 µM (active)"},
      {"smiles": "Cc1cc2c(C(C)C)c(O)c(O)c(C=O)c2c(O)c1-c1c(C)cc2c(C(C)C)c(O)c(O)c(C=O)c2c1O", "Potency": "13.3 µM (active)"},
      {"smiles": "N#CSCSc1nc2ccccc2s1", "Potency": "17.2 µM (active)"},
      {"smiles": "Cc1c(-c2ccc(O)cc2)n(Cc2ccc(OCCN3CCCCCC3)cc2)c2ccc(O)cc12", "Potency": "29.8 µM (active)"},
      {"smiles": "Cc1oc(-c2ccccc2)nc1CCOc1ccc(C[C@H](Nc2ccccc2C(=O)c2ccccc2)C(=O)O)cc1", "Potency": "30.6 µM (active)"},
      {"smiles": "CCCCCCCCCCCCCOP(=O)(O)O", "Potency": "inactive"},
      {"smiles": "Clc1cc(Cl)c(-c2c(Cl)c(Cl)cc(Cl)c2Cl)cc1Cl", "Potency": "inactive"},
      {"smiles": "Cc1ccc(-n2[nH]c(C)c(N=Nc3cccc(-c4cccc(C(=O)O)c4)c3O)c2=O)cc1C", "Potency": "26.6 µM (active)"},
      {"smiles": "COC(=O)NCCC[Si](OC)(OC)OC", "Potency": "inactive"},
      {"smiles": "O=C1NC2CCCCN2C12CCN(CCCN1c3ccccc3CCc3ccc(Cl)cc31)CC2", "note": "(configuration not stated)", "Potency": "26.6 µM (active)"},
      {"smiles": "COc1ccccc1OCCNCC(O)COc1cccc2[nH]c3ccccc3c12", "note": "(configuration not stated)", "Potency": "29.8 µM (active)"},
      {"smiles": "CC=O", "Potency": "4.03 µM (active)"},
      {"smiles": "O[C@@H](c1cc(C(F)(F)F)nc2c(C(F)(F)F)cccc12)[C@H]1CCCCN1", "Potency": "26.6 µM (active)"},
      {"smiles": "COC(=O)C1=C(C)NC(C)=C(C(=O)OCCCN2CCC(c3ccccc3)(c3ccccc3)CC2)C1c1cccc([N+](=O)[O-])c1", "note": "(configuration not stated)", "Potency": "26.6 µM (active)"},
      {"smiles": "CCOC(=O)C1=C(C)NC(C)=C(C(=O)OCC)C1c1ccccc1/C=C/C(=O)OC(C)(C)C", "Potency": "33.5 µM (active)"}
    ]}
  ]
}
